# Only some compounds are listed: those with a hit (about 5.5% of all), similar ones and a draw of the others.
# Giardia kill: Giardia lamblia killing; Giardia lamblia trophozoite viability; activity change, % at 7.66 µM, hits read low; 340,000 tested, 0.15% active; AID 540267; in the data active = activity change below about -80%; inconclusive = between about -30% and that limit;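 also: parasites exposed to compound for two days anaerobically before the ATP read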
#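 Compounds were tested on trophozoites seeded at 100 cells/well and held 48 hrs at 37 deg C anaerobically. An ATP-based luminescent kit measured the remaining live cells.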
# Sfp inh: Sfp phosphopantetheinyl transferase inhibition; Q9F4F7; Biochemical Sfp PPTase activity, qHTS; Potency, µM, most hits filed as inhibitors; 310,000 tested, 3.5% active; AID 1490;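 also: the enzyme is Sfp with the accession as filed and its product quenches rhodamine fluorescence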
#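 Step 1, compound plus 15 nM Sfp-PPTase, 15 min, room temperature. Step 2, add rhodamine-CoA (5 uM) and BHQ-2-YbbR (12.5 uM). Step 3, read 525/598 nm fluorescence at 0 and 30 min.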
# ELG1 repair inh: inhibitors of ELG1-dependent DNA repair in HEK293T cells. HEK293T ELG1-luciferase reporter, luminescence, 16 h; DNA damage induced by 5-fluorouridine. Potency, µM (titrated, usually from 46.1 µM), most hits filed as inhibitors. 330,000 tested, 2.3% active; also: nearly all actives have a fitted effect of over 55% in size
#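 Step one: seed 2,000 cells per well. Step two: pin-transfer compound or DMSO alongside 5-fluorouridine. Step three: incubate 16 hr, 37 °C, 5% CO2. Step four: add ONE-Glo, wait 30 min, read luminescence.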
# Coupling enz: counter-screen for Giardia aldolase inhibitors: coupling enzyme system; coupling enzyme system counterscreen, AmpLite Red fluorescence; activity change, negative = inhibition, % at 58.2 µM, hits read low; 290,000 tested, 0.67% active; in the data active = activity change below about -30%
#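 Counterscreen of the coupled detection system alone, without aldolase: glyceraldehyde-3-phosphate coupling enzymes plus AmpLite Red readout. Compounds at 57.5 uM final, 10 min RT preincubation, 20 min RT reaction, fluorescence 525/598 nm.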
# Sfp PPTase conf: confirmation of Bacillus subtilis Sfp PPTase inhibitors; Sfp PPTase enzymatic assay, qHTS titration; shares compounds with Sfp inh; Potency, µM (highest dose often 114 µM), hits mostly inhibitors; 380 tested, 79% active
# Target sequence (Q9F4F7 whole entry, looked up): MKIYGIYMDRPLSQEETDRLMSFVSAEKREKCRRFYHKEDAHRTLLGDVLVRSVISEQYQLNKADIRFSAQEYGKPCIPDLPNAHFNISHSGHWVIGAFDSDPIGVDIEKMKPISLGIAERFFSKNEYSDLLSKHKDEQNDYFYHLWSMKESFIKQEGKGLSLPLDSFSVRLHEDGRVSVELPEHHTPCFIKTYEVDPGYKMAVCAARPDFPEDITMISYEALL
# Sfp PPTase gel: Blocks Sfp PPTase activity, gel read-out | shares compounds with Sfp inh | purified Sfp, gel-based phosphopantetheinylation read-out | Potency, µM, hits mostly inhibitors | 210 tested, 20% active;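 active = potency below 100 µM; inconclusive = dose-dependent response but potency above 100 µM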;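 also: potency is an IC50 for inhibitors of Sfp transfer activity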
# Hits are given with their value; 0 = inactive; ? = inconclusive; - = not tested or not shown; ! = not active in a repeat. Unless noted, calls follow the shape of the dose curve; as a rule, active = well fitted curve in the direction sought with a large enough effect; inconclusive = small, poorly fitted or top-dose-only effect, or another doubt; inactive = no such curve, though single readings can be large; an effect the other way counts as inactive or inconclusive.
SMILES,Giardia kill,Sfp inh,ELG1 repair inh,Coupling enz,Sfp PPTase conf,Sfp PPTase gel
COc1ccc(/C=C/C(=O)Nc2cc(S(=O)(=O)N3CCOCC3)ccc2N2CCCC2)cc1OC,0,0,0,0,-,-
CCOc1ccc(OCC)c(NC(=O)CN2CCN(c3cc(C)ccc3C)CC2)c1,0,5.6µM,?,0,0,0
CCN1CCN(C(=S)c2ccc(O)cc2)CC1,0,2.8µM,0,0,8.3µM,-
CC(=C1C(=O)c2ccccc2C1=O)N1CCN(Cc2ccccc2)CC1,0,0,0,0,-,-
CN1CCN(C(=S)c2ccc(Br)cc2)CC1,0,1.3µM,0,0,13µM,-
COc1ccc2nc(S(=O)Cc3ncc(C)c(OC)c3C)[nH]c2c1 (configuration not stated),0,20µM!,0,0,37µM,-
Cc1cccc(C)c1OCC(=O)Nc1ccc(NC(=O)c2ccco2)cc1,0,0,0,0,-,-
COc1cc(NS(=O)(=O)c2ccc(NC(=S)NC(=O)c3ccco3)cc2)nc(OC)n1,0,0,0,0,-,-
CCOC(=O)CNC(=O)CSc1nc(-c2ccc(C)cc2)ns1,0,0,0,0,-,-
COc1cccc(NC(=O)Nc2cccs2)c1,0,11µM,?,0,30µM,0
Cc1ccc(C2CC(c3ccco3)n3ncnc3N2)cc1 (configuration not stated),0,?,0,0,-,-
C[C@H](CO)N1C[C@H](C)[C@@H](CN(C)C(=O)Nc2ccc3c(c2)OCO3)Oc2ccc(NS(=O)(=O)c3cn(C)cn3)cc2C1=O,0,-,?,-,-,-
NCCc1c(-c2ccccc2)n(-c2ccccc2)c2ccccc12,0,16µM,0,0,42µM,0
Cc1ccccc1CC(=O)Nc1cccc(S(=O)(=O)N2CCCC2)c1,0,-,0,-,-,-
Cc1ccc(C(=O)NC(=S)Nc2ccc(-c3ccc(CO)o3)cc2)cc1,0,7.1µM,?,0,8.3µM,-
CCCCNC(=O)Cn1c(=O)c2c(ncn2CCC(C)C)n(Cc2ccccc2)c1=O,0,0,0,0,-,-
COc1ccccc1CNc1ccc(N2CCCCC2)cc1,0,18µM,?,0,47µM,0
CCOc1ccc(N2CC(NS(=O)(=O)c3cccnc3)CC2=O)cc1 (configuration not stated),0,-,0,-,-,-
COC(=O)c1ccc(NC(=S)Nc2ccccc2)cc1,0,0,0,0,-,-
CCn1c(SCc2nc3ccccc3c(=O)[nH]2)nc2ccccc2c1=O,0,0,0,0,-,-
CCOc1ccccc1CNc1ccc(O)cc1,0,10µM,?,-39,11µM,0
Cn1c(=O)c2c(nc(Br)n2Cc2ccccc2Cl)n(C)c1=O,0,0,0,0,-,-
O=c1ccc(-c2ccc(S(=O)(=O)Nc3ccc(F)cc3)o2)n[nH]1,0,0,0,0,-,-
COc1cccc(C(=O)N(C)Cc2c(C)nn(C3CCS(=O)(=O)C3)c2C)c1 (configuration not stated),0,-,0,-,-,-
Cc1ccc(NC(=O)c2ncn(CCCNCc3ccccn3)n2)cc1C,0,-,-,-,-,-
SMILES,Giardia kill,Sfp inh,ELG1 repair inh,Coupling enz,Sfp PPTase conf,Sfp PPTase gel
c1ccc(CSc2nnc(-c3ccco3)n2Cc2ccco2)cc1,0,4µM,0,0,33µM,-
O=C(CSc1nnc(-c2ccncc2)n1Cc1ccco1)OC1CCCCC1,0,14µM,0,0,53µM,0
Cc1ccc2c(c1)CCCN2C(=O)Nc1ccc2c(c1)OCO2,0,3.2µM,?,-40,?,0
CCOc1ccc2[nH]c(=O)c(C(c3nnnn3Cc3ccco3)N3CCC(C)CC3)cc2c1 (configuration not stated),0,3.5µM,?,0,8.3µM,-
O=C(CN1C(=O)CC(c2ccco2)Sc2ccccc21)Nc1ccccc1F (configuration not stated),0,16µM,0,0,21µM,-
O=C(CC(Nc1ccccc1)C(=O)O)c1ccccc1 (configuration not stated),0,16µM,?,0,42µM,0
CC1(OC(=O)CCc2ccccc2)C(=O)C=C2C=C(c3ccc(C#N)cc3)N(C3CCCC3)C=C2C1=O (configuration not stated),0,0,0,0,-,-
CCc1ccc(C(=O)/C=C/c2ccc([N+](=O)[O-])o2)cc1,?,0,?,0,-,-
Cc1ccc(-c2cnc(-c3ccncc3)o2)cc1,0,56µM,?,0,0,0
COc1ccc(C(=O)N2CCC3(CC2)CCN(c2ccncc2)CC3)cc1,-,0,-,0,-,-
c1cn2cc(CSC3CCCCC3)nc2s1,0,3.2µM,?,0,0,0
OCc1ccc(-c2nn(Cc3ccccc3)c3ccccc23)o1,0,4.5µM,0,-,15µM,-
COCCCN1CC23C=CC(O2)C(C(=O)OC)C3C1=O (configuration not stated),0,-,-,-,-,-
O=C(Nc1ccc(F)cc1)C1=CC(=O)N2CCN=C2S1,-,0.56µM,0,0,12µM,-
Cc1ccc2c(c1)C(N1CCCC1=O)CC(c1ccco1)N2 (configuration not stated),?,40µM,?,0,26µM,0
Cc1ccc(C)c(NC(=O)CCC(=O)NN=C2CCCC2)c1,0,0,0,-,-,-
CC(C)(C)Cc1nnc(NC(=O)CSc2ccccc2)s1,0,14µM,?,0,7.4µM,-
O=C(Nc1cccc2nsnc12)c1cccs1,0,0,?,0,-,-
CCOC(=O)c1nc(NCc2ccccc2)sc1C,0,8.9µM,?,0,8.3µM,-
COc1ccc(-n2cnnc2SCC(=O)Nc2cc(S(=O)(=O)N3CCCCC3)ccc2C)cc1,0,0,?,0,-,-
CCC(C(=O)OCC(=O)N1CCN(S(=O)(=O)c2ccc(C)cc2C)CC1)c1ccccc1 (configuration not stated),0,-,?,-,-,-
c1csc(CNc2nc(-c3ccoc3)nc3ccccc23)c1,-,?,-,0,-,-
CCCN1C(=O)c2ccccc2NC1c1cc(OC)c(OC)c(OC)c1 (configuration not stated),0,0,0,0,-,-
O=C(O)C(O)c1ccco1 (configuration not stated),0,45µM,0,0,?,0
COc1ccc(/C=N/NC(=O)c2cccc([N+](=O)[O-])c2)cc1OC,0,0,0,0,-,-
SMILES,Giardia kill,Sfp inh,ELG1 repair inh,Coupling enz,Sfp PPTase conf,Sfp PPTase gel
COc1ccc(OCC(=O)Nc2ccc(N3CCOCC3)c(Cl)c2)cc1,0,0,?,0,-,-
CN(C)c1ccc(C(=S)N2CCN(Cc3ccccc3)CC2)cc1,0,2.2µM,0,0,12µM,-
Cc1cc(F)ccc1NCc1ccccc1[N+](=O)[O-],0,2.8µM,0,0,47µM,0
O=C(Nc1ccc(Cl)cc1)c1cc(Br)ccc1OCC(=O)N1CCOCC1,0,0,?,-,-,-
CN(C)CCCNC(=O)c1ccc(-c2nc(-c3ccc(Cl)cc3)cs2)cc1,0,25µM,?,0,59µM,0
O=C(Cc1ccc(NS(=O)(=O)c2ccc(Cl)c(Cl)c2)cc1)NCCN1CCOCC1,0,-,?,-,-,-
